Screening results as filed in PubChem.
This is a sample that favours compounds with a hit; in the whole collection about 4% have one here.
BoNT F protease = inhibitors of Botulinum neurotoxin F light chain protease. 360,000 tested, 0.22% active. inhibition, % at 10 µM. Multiplex microsphere protease cleavage assay, flow cytometry; in the data active = inhibition above about 35%, passing the limit was not always enough; inconclusive = no clear call, values can overlap the other calls
Anthrax LF inh2 = inhibitors of Bacillus anthracis lethal factor protease | P15917 | multiplex microsphere protease cleavage assay, LF | inhibition, % at 10 µM | 360,000 tested, 0.12% active | AID 588501
Autofluor counter = counter-screen for toxin protease inhibitors: compound fluorescence; fluorescence intensity (test concentration not listed); 360,000 tested, 3.1% active; compound autofluorescence counterscreen, microsphere flow cytometry; stronger effect = higher value; AID 624483; in the data active = fluorescence intensity above about 16000; inconclusive = no clear call, values can overlap the other calls
VHR inh abs = blocks human VHR1 dual specificity phosphatase. 290,000 tested, 0.52% active. AID 1654. recombinant VHR phosphatase, pNPP absorbance. inhibition, % at 13.3 µM; in the data active = inhibition above about 50%
Target sequence (P51452 whole entry, looked up): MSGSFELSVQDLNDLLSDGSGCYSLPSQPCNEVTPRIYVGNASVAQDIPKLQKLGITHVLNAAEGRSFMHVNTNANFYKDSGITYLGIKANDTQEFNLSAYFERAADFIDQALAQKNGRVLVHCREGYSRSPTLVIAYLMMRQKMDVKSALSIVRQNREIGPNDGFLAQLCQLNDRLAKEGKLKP
BoNT-A LC inh2 = inhibitors of Botulinum neurotoxin A light chain protease; multiplex microsphere protease substrate cleavage, flow cytometry; inhibition, % at 10 µM; 360,000 tested, 0.17% active
MazF activator = increases E. coli MazEF RNase cleavage of RNA. P0AE70. FAM/BHQ RNA-DNA oligo cleavage fluorescence, 5 h. activation, % at 20 µM. 350,000 tested, 0.32% active; in the data active = activation above about 50%
Target sequence (P0AE70 whole entry, looked up): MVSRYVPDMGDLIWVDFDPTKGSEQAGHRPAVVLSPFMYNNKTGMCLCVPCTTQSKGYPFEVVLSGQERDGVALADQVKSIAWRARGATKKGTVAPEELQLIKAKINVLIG
Large screens that a line does not name were inactive. Cut-off read from the data, not from the text of the source, unless noted: active = inhibition above about 30%; inconclusive = no clear call, values can overlap the other calls; inactive = below that.

Cc1ccc(NC(C#N)c2ccccc2OCc2ccccc2)cc1 (stereo not drawn)	Autofluor counter 23322, BoNT-A LC inh2 inconclusive
COc1ccccc1-c1cc(-c2cc(Cl)ccc2O)n[nH]1	Autofluor counter 22763
Nc1c(C(=O)N2CCOCC2)sc2nc3c(cc12)CCCC3	none
Cc1snc(S(=O)(=O)Cc2ccccc2Cl)c1C#N	Autofluor counter 21018
CCCN1CCN(C(=O)Nc2cccc(C(F)(F)F)c2)CC1	none
Cc1cnc(NC(=O)CSc2nnc3ncccn23)s1	none
Cc1ccc(-c2nn(CC(=O)NCC3CCCO3)c(=O)c3ccccc23)cc1 (stereo not drawn)	Autofluor counter 23922
C=CCc1cccc(CNc2c(C)n(C)n(-c3ccccc3)c2=O)c1O	Autofluor counter 16249
N#CC(C#N)=Cc1ccc(-c2ccccc2F)o1	MazF activator 149
COc1ccc(NC(=O)C2CCN(S(=O)(=O)c3ccc(C)cc3)CC2)cc1OC	Autofluor counter 25551
Cc1nn2c(c1-c1ccc(Cl)cc1)N=C(c1ccco1)CC2c1ccccc1 (stereo not drawn)	Autofluor counter 22364
CC(C)(C)c1nc(SCC(=O)c2ccccc2)c2ccccc2n1	none
CC(=O)c1cc(C(=O)Nc2ccc(C(=O)O)cc2)oc1C	none
C/C(=N\N1C(C)CCCC1C)c1ccccc1O (stereo not drawn)	VHR inh abs 53
CCOC(=O)CSc1nnc2n1C(C)(C)Cc1ccccc1-2	Autofluor counter 16513
COc1ccc(NC(=O)Cn2nnc(-c3ccccc3)c2COc2ccc(C(C)=O)cc2)cn1	none (no result: VHR inh abs, MazF activator)
CCc1cc(C(=O)OC)c(NC(=O)CC2NCCNC2=O)s1 (stereo not drawn)	Autofluor counter 21532, BoNT-A LC inh2 inconclusive
COc1ccc(NC(=O)CN(C)S(=O)(=O)c2ccc3c(c2)CCC(=O)N3)c(OC)c1	none
Cc1ccc(/C=C2/NC(=O)N(Cc3ccccc3)C2=O)s1	none
Cc1ccc(-n2c(C(C)n3nc(C)c([N+](=O)[O-])c3C)n[nH]c2=S)cc1 (stereo not drawn)	Autofluor counter 19726
O=C1c2cnc3nc(SCc4cccc(Cl)c4)nn3c2CC2c3ccccc3CCN12 (stereo not drawn)	Autofluor counter 21140
Cc1ccc(S(=O)(=O)n2nc(-c3ccc(Cl)cc3)nc2NCc2ccco2)cc1	Autofluor counter 23333, BoNT-A LC inh2 inconclusive
Cc1ccc(C(=O)NCc2ccc(N3CCN(C(=O)OC(C)(C)C)CC3)cc2)cc1	Autofluor counter 23049, BoNT-A LC inh2 inconclusive
COc1ccccc1Nc1ncc(C(=O)N2CCC(C(N)=O)CC2)c2ccccc12	none
CCOC(=O)COc1ccc(C(=O)NC2CCCCC2)cc1	Autofluor counter 20056, BoNT-A LC inh2 inconclusive
O=C1CN(C(=O)CSc2nc3ccccc3c(=O)n2Cc2ccc(F)cc2)c2ccccc2N1	none
Cc1oc(C(=O)Nc2ccc(C(=O)O)cc2)cc1COc1ccccc1	Autofluor counter 16440
CN(Cc1ccccc1)C(=O)c1ccc(NC(=O)Cc2ccc(NC(=O)C3CCCN(C(=O)C4CCCC4)C3)cc2)cc1 (stereo not drawn)	none (no result: VHR inh abs)
CCCN(CCC)CCCNS(=O)(=O)c1ccc2c(c1)oc(=O)n2C	Autofluor counter 23740, BoNT-A LC inh2 inconclusive
CN(C)c1cccc(NC(=O)CCc2ccccc2)c1	BoNT F protease 75
COC(=O)CSc1nc2cc(C)cc(C)c2cc1C#N	MazF activator 131
O=C(Nc1ccc2c(c1)OCO2)Nc1ccc2c(c1)OCO2	none
Cc1ccnc(N2CCC(C(=O)NCc3ccc4c(c3)OCO4)CC2)n1	Autofluor counter 20911, BoNT-A LC inh2 inconclusive
Cn1ccnc1SCc1ccc([N+](=O)[O-])cc1	Autofluor counter 19757, BoNT-A LC inh2 inconclusive
Nc1cccc(-c2ccc(CO)o2)c1	none
CNc1ccc(Br)cc(C(=O)/C=C/c2ccc(OC)cc2)c1=O	none
CC(C)(C)OC(=O)NCCc1nnc(SCC(=O)Nc2cccc(Cl)c2)o1	Autofluor counter 22287
CC(=O)Nc1cccc(NC(=O)Cc2cccs2)c1	none
CCCCOC(=O)Nc1ccc(C(=O)OCCC)cc1	Autofluor counter 22577
COc1ccc(-c2cn3cc(C)ccc3n2)cc1Br	none
CC(=O)Nc1cccc(NC(=O)CSc2nc(=O)n(Cc3ccccn3)c3c2CCC3)c1	none (no result: VHR inh abs)
CC1(C)CC(=O)c2cc(OCC(=O)NCCCN3CCN(c4ccc(F)cc4)CC3)ccc2O1	VHR inh abs 53
CC1=CC(C)(C)Nc2ccc(OS(=O)(=O)c3ccc(C)cc3)cc21	Autofluor counter 17799
Cn1nc(-c2ccccc2)c2nc3ccccc3nc21	MazF activator active
CCc1ccc(N2CSC3=C(C#N)C(c4cccs4)CC(=O)N3C2)cc1 (stereo not drawn)	Autofluor counter 25679
CC(=O)Nc1sc2c(c1C#N)CCCCC2	Autofluor counter 23128, BoNT-A LC inh2 inconclusive
c1ccc2nc(-c3nccs3)ccc2c1	none
O=C(Nc1cccc(NC(=O)c2ccco2)c1)c1ccccc1	VHR inh abs 58
COCn1c(-c2cccc(Br)c2)nc2ccccc21	Autofluor counter 19656, BoNT-A LC inh2 inconclusive
NCCCCCNC(=O)c1nc[nH]c1C(=O)NCC(=O)OCc1ccccc1	none (no result: VHR inh abs)
COc1cccc(CNn2cnnc2)c1OCc1ccc(F)cc1	none
C#CCn1c(=NC(=O)c2ccc(S(=O)(=O)N3CCc4ccccc4C3)cc2)sc2cc(S(N)(=O)=O)ccc21	none
CCCCC(=O)Nc1nc(C)c(C(C)=O)s1	none
COc1cc(OC)cc(C(=O)Nc2ncc3c(n2)CC(C)CC3=O)c1 (stereo not drawn)	none
O=C(CN1C(=O)N/C(=C\c2ccccc2OCc2ccc(C(=O)O)cc2)C1=O)Nc1ccccc1F	none
CN1C(=O)C(=Cc2ccc(N3CCOCC3)o2)C(=O)N(C)C1=O	none
Cc1ccc2c(COC(=O)CC3Sc4ccccc4NC3=O)cc(=O)oc2c1C (stereo not drawn)	none
Cc1cc2nnc(SCC(=O)NCc3ccco3)n2c2ccccc12	none (no result: VHR inh abs)
Cc1ccc(NC(=O)CS(=O)CC(=O)Nc2ccccc2-c2ccc(C)o2)cc1 (stereo not drawn)	MazF activator 300.1
C[N+]1(C)CC2=Cc3ccccc3CC2C1 (stereo not drawn)	none
C/C(=N\NC(=O)c1ccccc1O)c1c(O)cc(C)oc1=O	Autofluor counter 17536
CC1(C)CC(=O)C=C(Nc2cc(-c3ccccc3)[nH]n2)C1	Autofluor counter 21249
Cc1noc(C)c1COC(=O)COc1ccc(C#N)cc1	none
CCOC(=O)/C=c1/s/c(=C\c2c(OC)ccc3ccccc23)c(=O)n1CC(=O)NCC1CCCO1 (stereo not drawn)	MazF activator 184.0 (no result: VHR inh abs)
CCN(CC)c1ccc(/C=C/c2ccc3ccc(OC)cc3[n+]2CC)cc1	BoNT-A LC inh2 59.5
COc1ccc2nc(N/C(=N/S(=O)(=O)c3cccs3)c3ccccc3Cl)sc2c1	none
COC(=O)Cn1c(C(F)(F)F)nc2ccccc21	none
